Assay results: PubChem BioAssay (NCATS)
Results filed as inconclusive are left out. Where a call stands in place of a potency, no number is given. The source made the active and inactive calls. Unless noted, calls come from the whole dose curve; as a rule, active = well fitted curve in the direction sought with a large enough effect; inconclusive = small, poorly fitted or top-dose-only effect, or another doubt; inactive = no such curve, though single readings can be large; an effect the other way counts as inactive or inconclusive.

What was measured:
[1] = biological target: Mitogen-activated protein kinase 10 (Mus musculus) (UniProt Q61831); experiment: JNK3 AlphaScreen Assay (AID 530; active = well fitted curve in either direction with a large enough effect, not every such curve was filed as active;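 note: kinase came from lysate of stimulated human HepG2 cells; signal reports phosphorylation of biotinylated GST-cJun 1-79 at Ser73 with 10 µM ATP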); conditions: JNK3 lysate, c-Jun phosphorylation; series mostly up to 57.1 µM
In short: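 qHTS titrations with 15 min compound pre-incubation before adding ATP (10 uM final). Read-out: AlphaScreen of Ser73-phosphorylated biotin-GST-cJun using HepG2 lysate JNK3 activated by IL-1β and TNFα.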

[2] = biological target: Cytochrome P450 3A4 (Homo sapiens) (UniProt P08684); experiment: qHTS Assay for Inhibitors and Substrates of Cytochrome P450 3A4 (AID 884); conditions: recombinant CYP3A4, Luciferin-PPXE luminescence; series mostly up to 57.1 µM; note: nearly all actives have a fitted effect of over 50% in size; note: potency is the fitted concentration of half-maximal effect
Sequence of Cytochrome P450 3A4 (Homo sapiens) (P08684 whole entry, looked up): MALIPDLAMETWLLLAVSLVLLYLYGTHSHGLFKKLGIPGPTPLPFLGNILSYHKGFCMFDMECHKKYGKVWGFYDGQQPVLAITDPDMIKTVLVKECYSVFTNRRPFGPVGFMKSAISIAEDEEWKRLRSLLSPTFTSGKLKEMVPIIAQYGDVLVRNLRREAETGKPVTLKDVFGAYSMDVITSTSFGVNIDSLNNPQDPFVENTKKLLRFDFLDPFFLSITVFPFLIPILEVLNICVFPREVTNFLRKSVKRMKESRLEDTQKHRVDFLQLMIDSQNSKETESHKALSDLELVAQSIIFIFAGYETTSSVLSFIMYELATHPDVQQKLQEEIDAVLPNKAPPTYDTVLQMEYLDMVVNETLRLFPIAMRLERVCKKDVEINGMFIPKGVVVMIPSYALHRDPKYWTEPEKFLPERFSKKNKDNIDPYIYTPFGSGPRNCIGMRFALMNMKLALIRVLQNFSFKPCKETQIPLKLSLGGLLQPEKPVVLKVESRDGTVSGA
In short: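 Luminescent readout of luciferin produced by CYP3A4 (20 nM) dealkylation of Luciferin-PPXE, 25 uM (its KM). NADPH-driven reaction ran 60 min at RT after 10 min compound preincubation; data scaled to 57 uM ketoconazole as 100% inhibition.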

[3] = biological target: Cytochrome P450 3A4 (Homo sapiens) (UniProt P08684); experiment: qHTS Assay for Activators of Cytochrome P450 3A4 (AID 885); conditions: recombinant CYP3A4, Luciferin-PPXE luminescence, 60 min; series mostly up to 57.1 µM; note: nearly all actives have a fitted effect of over 65% in size; note: potency is the fitted concentration of half-maximal effect
In short: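 CYP3A4 activity: Luciferin-PPXE O-dealkylation, 25uM substrate, 200mM KPO4, RT throughout. Read-out is luciferase luminescence; higher values reflect activation.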

Compound	outcome [1]	Potency [2]	Potency [3]
COC(=O)c1ccc(C(NC(=O)OCc2ccccc2)/C(C)=C/[C@@H](C)C(=O)NC2CCCCC2)cc1 (stereo not given in full)	inactive	2 µM (active)	inactive
COC(=O)c1ccc(C(NC(=O)OCc2ccccc2)/C(C)=C/[C@@H](C)C(=O)NCc2nc3ccccc3s2)cc1 (stereo not given in full)	inactive	3.98 µM (active)	inactive
CC(C)NC(=O)[C@@H]1C[C@@]1(C)[C@@H](NC(=O)OCc1ccccc1)c1ccccc1	inactive	10 µM (active)	inactive
COC(=O)c1ccc(C(NC(=O)OCc2ccccc2)/C(=C/[C@@H](C)C(=O)Nc2ccccc2)c2cccnc2)cc1 (stereo not given in full)	inactive	1.58 µM (active)	inactive
CC(=O)N1[C@H](Cc2ccccc2)C=C[C@]1(C)C(=O)NCc1cc(F)cc(C(F)(F)F)c1	inactive	6.31 µM (active)	inactive
COC(=O)c1ccc(C(NC(=O)OCc2ccccc2)/C(=C/[C@@H](C)C(=O)NCc2cc(F)cc(F)c2)c2cccnc2)cc1 (stereo not given in full)	inactive	1.58 µM (active)	inactive
CC(=O)N1C2(C=CC1(C)C(=O)NCc1ccccn1)CCCCC2 (stereo not given)	inactive	12.6 µM (active)	inactive
COC(=O)c1ccc(C(NC(=O)OCc2ccccc2)/C(=C/[C@@H](C)C(=O)NCc2ccc(C)o2)c2cccnc2)cc1 (stereo not given in full)	inactive	15.8 µM (active)	inactive
COC(=O)c1ccc(C(NC(=O)OCc2ccccc2)/C(=C/[C@@H](C)C(=O)NCc2ccc(-c3ccccc3)cc2)c2cccnc2)cc1 (stereo not given in full)	inactive	0.794 µM (active)	inactive
COC(=O)N1CC=CC1(C)C(=O)NCc1cc(F)cc(C(F)(F)F)c1 (stereo not given)	inactive	15.8 µM (active)	inactive
C[C@]1(C(=O)NCC2CC2)C=C[C@@H](Cc2ccccc2)N1C(=O)c1ccccc1	inactive	2 µM (active)	inactive
C[C@H](NC(=O)[C@@H]1C[C@H]1[C@@H](NC(=O)OCc1ccccc1)c1ccccc1)c1ccccc1	inactive	12.6 µM (active)	inactive
CC1=C(C(=O)OCc2ccccc2)C(C2CCCCC2)NC(=O)N1CCCCCC(=O)O (stereo not given)	inactive	inactive	15.8 µM (active)
COC(=O)c1ccc(C(NC(=O)OCc2ccccc2)/C(F)=C/[C@@H](C)C(=O)NCCc2c[nH]c3ccc(OC)cc23)cc1 (stereo not given in full)	inactive	1.26 µM (active)	inactive
CCCCCCN(C(=O)CCCCCN1C(=O)NC(c2ccc(Cl)cc2)C(C(=O)OCc2ccccc2)=C1C)C(C(=O)NCCCC)c1ccc(OCC(=O)OC)c(C(=O)OC)c1 (stereo not given)	inactive	3.16 µM (active)	inactive
COC(=O)c1ccc(C(NC(=O)OCc2ccccc2)/C(C)=C/[C@@H](C)C(=O)N2CCN(C)CC2)cc1 (stereo not given in full)	inactive	1.26 µM (active)	inactive
Cc1cc(CNC(=O)C(C)Cc2ccccc2)nn1C (stereo not given)	inactive	10 µM (active)	inactive
COC(=O)c1ccc(C(NC(=O)OCc2ccccc2)/C(C)=C/[C@@H](C)C(=O)NCc2cc(F)cc(F)c2)cc1 (stereo not given in full)	inactive	3.16 µM (active)	inactive
COC(=O)[C@@]1(C)C=C[C@@H](Cc2ccccc2)N1C	inactive	12.6 µM (active)	inactive
COC(=O)c1ccc(C(NC(=O)OCc2ccccc2)/C(F)=C/[C@@H](C)C(=O)NCCN2CCOCC2)cc1 (stereo not given in full)	inactive	3.98 µM (active)	inactive
CC(=O)N1[C@H](C)C=C[C@]1(Cc1ccccc1)C(=O)NCc1cc(F)cc(C(F)(F)F)c1	inactive	3.16 µM (active)	inactive
COC(=O)c1ccc(C(NC(=O)OCc2ccccc2)/C(=C/[C@@H](C)C(=O)NCc2ccncc2)c2cccnc2)cc1 (stereo not given in full)	inactive	1.26 µM (active)	inactive
CC1=C(C(=O)OCc2ccccc2)C(c2ccccc2-c2ccccc2)NC(=O)N1CCCCCC(=O)O (stereo not given)	inactive	10 µM (active)	inactive
COC(=O)c1ccc(C(NC(=O)OCc2ccccc2)/C(F)=C/[C@@H](C)C(=O)N(C)Cc2cccnc2)cc1 (stereo not given in full)	inactive	2 µM (active)	inactive
CCCCCCN(C(=O)CCCCCN1C(=O)NC(c2cccc([N+](=O)[O-])c2)C(C(=O)OCc2ccccc2)=C1C)C(C(=O)NCCCC)c1ccc(OCC(=O)OC)c(C(=O)OC)c1 (stereo not given)	inactive	3.16 µM (active)	inactive
C/C(=C\[C@@H](NP(=O)(c1ccccc1)c1ccccc1)c1ccccc1)CO[Si](c1ccccc1)(c1ccccc1)C(C)(C)C	inactive	2 µM (active)	inactive
CCCCCCN(C(=O)CCCCCN1C(=O)NC(c2ccccc2-c2ccccc2)C(C(=O)OCc2ccccc2)=C1C)C(C(=O)NCCCC)c1ccc(OCC(=O)OC)c(C(=O)OC)c1 (stereo not given)	inactive	6.31 µM (active)	inactive
CC(=O)N1[C@H](Cc2ccccc2)C=C[C@]1(C)C(=O)NCCN1CCOCC1	inactive	15.8 µM (active)	inactive

Compound	outcome [1]	Potency [2]	Potency [3]
CC1(C(=O)NCC2CC2)C=CC2(CCCCC2)N1C(=O)c1ccccc1 (stereo not given)	inactive	7.94 µM (active)	inactive
CCCCNC(=O)C(c1ccc(OCC(=O)OC)c(C(=O)OC)c1)N(Cc1ccccn1)C(=O)CCCCCN1C(=O)NC(c2ccc(-c3ccccc3)cc2)C(C(=O)OCc2ccccc2)=C1C (stereo not given)	inactive	7.94 µM (active)	inactive
Cc1ccc(CNC(=O)C2(CC(C)C)C=CCN2C(=O)c2ccccc2)o1 (stereo not given)	inactive	15.8 µM (active)	inactive
CC1(C)OCC(CSC2=C(SCC3COC(C)(C)O3)C(=O)c3ncccc3C2=O)O1 (stereo not given)	inactive	15.8 µM (active)	inactive
CC(C)(C)[Si](OCC[C@@H]1C[C@@]1(C)[C@@H](NP(=O)(c1ccccc1)c1ccccc1)c1ccccc1)(c1ccccc1)c1ccccc1	inactive	12.6 µM (active)	inactive
CCCCCCN(C(=O)CCCCCN1C(=O)NC(c2ccc(C3CCCCC3)cc2)C(C(=O)OCc2ccccc2)=C1C)C(C(=O)NCCCC)c1ccc(OCC(=O)OC)c(C(=O)OC)c1 (stereo not given)	inactive	2 µM (active)	inactive
COC(=O)c1ccc(C(NC(=O)OCc2ccccc2)/C(C)=C/[C@@H](C)C(=O)N[C@@H](CO)Cc2ccccc2)cc1 (stereo not given in full)	inactive	3.16 µM (active)	inactive
C[C@]1(C(=O)NCc2cc(F)cc(C(F)(F)F)c2)C=C[C@@H](Cc2ccccc2)N1C(=O)c1ccccc1	inactive	2 µM (active)	inactive
COC(=O)c1ccc(C(NC(=O)OCc2ccccc2)/C(F)=C/[C@@H](C)C(=O)NCc2nc3ccccc3s2)cc1 (stereo not given in full)	inactive	7.94 µM (active)	inactive
COC(=O)c1ccc(C(NC(=O)OCc2ccccc2)/C(=C/[C@@H](C)C(=O)NCc2nc3ccccc3s2)c2cccnc2)cc1 (stereo not given in full)	inactive	2 µM (active)	inactive
COC(=O)c1ccc(C(/C=C/[C@@H](C)C(=O)N[C@H](C)CO)NC(=O)OCc2ccccc2)cc1 (stereo not given in full)	inactive	15.8 µM (active)	inactive
CC(C)CC1(C(=O)NCC2CC2)C=CCN1C(=O)c1ccccc1 (stereo not given)	inactive	15.8 µM (active)	inactive
CC(=O)N1CC=CC1(CC(C)C)C(=O)NCc1cc(F)cc(C(F)(F)F)c1 (stereo not given)	inactive	12.6 µM (active)	inactive
COC(=O)c1ccc(C(NC(=O)OCc2ccccc2)/C(=C/[C@@H](C)C(=O)NCc2cccnc2)c2cccnc2)cc1 (stereo not given in full)	inactive	1 µM (active)	inactive
COC(=O)c1ccc(C(NC(=O)OCc2ccccc2)/C(=C/[C@@H](C)C(=O)N(C)C)c2cccnc2)cc1 (stereo not given in full)	inactive	5.01 µM (active)	inactive
CCCCCCN(C(=O)CCCCCN1C(=O)NC(c2ccc(-c3ccccc3)cc2)C(C(=O)OCc2ccccc2)=C1C)C(C(=O)NCCCC)c1ccc(OCC(=O)OC)cc1 (stereo not given)	inactive	10 µM (active)	inactive
C[C@]1(C(=O)NCCN2CCOCC2)C=C[C@@H](Cc2ccccc2)N1C(=O)c1ccccc1	inactive	7.94 µM (active)	inactive
CC(Cc1ccccc1)C(=O)N[C@@H](CO)Cc1ccccc1 (stereo not given in full)	inactive	15.8 µM (active)	inactive
COC(=O)c1ccc(C(NC(=O)OCc2ccccc2)/C(=C/[C@@H](C)C(=O)NCCc2c[nH]c3ccccc23)c2cccnc2)cc1 (stereo not given in full)	inactive	1.58 µM (active)	inactive
COC(=O)c1ccc(C(/C=C/[C@@H](C)C(=O)N(C)Cc2ccccc2)NC(=O)OCc2ccccc2)cc1 (stereo not given in full)	inactive	1.58 µM (active)	inactive
C[C@@H]1C=C[C@](Cc2ccccc2)(C(=O)NCC2CC2)N1C(=O)c1ccccc1	inactive	12.6 µM (active)	inactive
CC1(C(=O)NCCN2CCOCC2)C=CC2(CCCCC2)N1C(=O)c1ccccc1 (stereo not given)	inactive	7.94 µM (active)	inactive
CC(=O)N1[C@H](Cc2ccccc2)C=C[C@]1(C)C(=O)NCc1ccc(C)o1	inactive	7.94 µM (active)	inactive
CC1(C(=O)NCc2cc(F)cc(C(F)(F)F)c2)C=CC2(CCCCC2)N1C(=O)c1ccccc1 (stereo not given)	inactive	6.31 µM (active)	inactive
COC(=O)c1ccc(C(NC(=O)OCc2ccccc2)/C(=C/[C@@H](C)C(=O)NCc2ccc(OC)c(O)c2)c2cccnc2)cc1 (stereo not given in full)	inactive	2.51 µM (active)	inactive
CCCCCCN(C(=O)CCCCCN1C(=O)NC(c2ccc3ccccc3c2)C(C(=O)OCc2ccccc2)=C1C)C(C(=O)NCCCC)c1ccc(OCC(=O)OC)c(C(=O)OC)c1 (stereo not given)	inactive	2.51 µM (active)	inactive
C[C@@H]1C=C[C@](Cc2ccccc2)(C(=O)NCCc2c[nH]c3ccccc23)N1C(=O)c1ccccc1	inactive	2.51 µM (active)	inactive
